Data published in the supplement of paper PMC8371130.
Structures can show the parent of a compound that is named as a salt.

System: HL-1
Assay: relative cell viability (CellTiter-Glo) vs DMSO control (% of DMSO control); higher = more viable cells
Method in brief: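 HL-1 mouse atrial cardiomyocytes were seeded into 384-well plates at 1000 cells per well along with compounds at 40, 200, 1000 or 5000 nM in 0.01% DMSO. After one day, the cells were moved to a hypoxic workstation (1% O2) for 48 h and then reoxygenated for 24 h in a normal incubator, while others remained in normoxia for the same period. Cell viability was measured by CellTiter-Glo luminescence and normalised to vehicle-treated control cells.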

[1] = oxygen condition: hypoxia 48 h (1% O2) + reoxygenation 24 h, 40 nM
[2] = oxygen condition: hypoxia 48 h (1% O2) + reoxygenation 24 h, 200 nM
[3] = oxygen condition: hypoxia 48 h (1% O2) + reoxygenation 24 h, 1000 nM
[4] = oxygen condition: hypoxia 48 h (1% O2) + reoxygenation 24 h, 5000 nM
[5] = oxygen condition: normoxia 72 h, 40 nM
[6] = oxygen condition: normoxia 72 h, 200 nM
[7] = oxygen condition: normoxia 72 h, 1000 nM
[8] = oxygen condition: normoxia 72 h, 5000 nM

Structure (SMILES)	relative cell viability [1]	relative cell viability [2]	relative cell viability [3]	relative cell viability [4]	relative cell viability [5]	relative cell viability [6]	relative cell viability [7]	relative cell viability [8]
CC1(C)Cc2c(-c3ccccc3)c(-c3ccc(Cl)cc3)c(CC(=O)O)n2C1 [Licofelone]	97.3	94.8	97.1	105	92.9	96.5	93.5	108
Cc1cccc(CN2CCN(C(c3ccccc3)c3ccc(Cl)cc3)CC2)c1 (stereo not drawn) [Meclizine 2HCl]	101	108	98.5	107	101	109	111	103
O=C(O)c1cc(=O)c2ccccc2o1 [Chromocarb]	103	105	109	110	111	103	107	115
C[C@@H]1C[C@H]2[C@@H]3C[C@H](F)C4=CC(=O)C=C[C@]4(C)[C@@]3(F)[C@@H](O)C[C@]2(C)[C@@]1(O)C(=O)CO [Flumethasone]	105	97.4	103	106	96.3	95.8	94.4	108
O=C(O)c1ccc(NC(=O)[C@H](Cc2ccc(O)cc2)NC(=O)c2ccccc2)cc1 [Bentiromide]	104	104	101	102	103	106	99.5	111
C=C1/C(=C\C=C2/CCC[C@]3(C)[C@@H]([C@H](C)CCCC(C)(C)O)CC[C@@H]23)C[C@@H](O)C[C@@H]1O [Calcitriol]	90.8	91.2	92.9	91	94.5	92.6	93.6	89.9
Clc1ccc2c(c1)C(N1CCNCC1)=Nc1ccccc1O2 [Amoxapine]	102	100	104	109	98.5	105	111	113
Cc1cn([C@H]2C[C@H](N=[N+]=[N-])[C@@H](CO)O2)c(=O)[nH]c1=O [Zidovudine]	106	109	119	112	110	110	112	109
CCCC(=O)OCOC(=O)C1=C(C)NC(C)=C(C(=O)OC)C1c1cccc(Cl)c1Cl (stereo not drawn) [Cleviprex]	106	90.5	93.1	98	91.9	91.8	96.5	96.4
CN1CCN2c3ccccc3Cc3ccccc3C2C1 (stereo not drawn) [Mianserin hydrochloride]	74.7	97.7	84	107	63.6	92.5	98.1	111
C[C@H]1O[C@H](O[C@H]2[C@H](O)[C@@H](O)[C@@H](O[C@H]3[C@H](O)[C@@H](O)C(O)O[C@@H]3CO)O[C@@H]2CO)[C@H](O)[C@@H](O)[C@@H]1N[C@H]1C=C(CO)[C@@H](O)[C@H](O)[C@H]1O (stereo partly drawn) [Acarbose]	106	108	108	107	106	107	111	107
CC[C@H]1OC(=O)[C@H](C)[C@@H](O[C@H]2C[C@@](C)(OC)[C@@H](O)[C@H](C)O2)[C@H](C)[C@@H](O[C@@H]2O[C@H](C)C[C@H](N(C)C)[C@H]2O)[C@](C)(O)C[C@@H](C)CN(C)[C@H](C)[C@@H](O)[C@]1(C)O [Azithromycin]	109	103	99.3	59.1	105	96.2	102	41.1
C[C@H](CCC(=O)O)[C@H]1CC[C@H]2[C@@H]3CC[C@@H]4C[C@H](O)CC[C@]4(C)[C@H]3CC[C@]12C [Lithocholic acid]	108	108	108	113	102	113	105	108
CCOC(=O)[C@H](CCc1ccccc1)N[C@@H](C)C(=O)N1[C@H](C(=O)O)C[C@@H]2CCC[C@@H]21 [Ramipril]	100	115	113	123	112	105	117	116
CC[C@H](C)C(=O)O[C@H]1CCC=C2C=C[C@H](C)[C@H](CC[C@@H]3C[C@@H](O)CC(=O)O3)[C@H]21 [Mevastatin]	112	101	99.3	113	101	105	106	119
OCCOCCN1CCN(C2=Nc3ccccc3Sc3ccccc32)CC1 [Quetiapine fumarate]	98.9	104	106	104	103	106	108	108
O=C(c1ccccc1)c1ccc2n1CCC2C(=O)O (stereo not drawn) [Ketorolac]	104	105	104	109	102	98.3	103	111
N[C@@H](Cc1ccc(O)c(O)c1)C(=O)O [Levodopa]	110	109	107	110	104	101	108	104
Clc1ccc(C(Cn2ccnc2)OCc2ccc(Sc3ccccc3)cc2)c(Cl)c1 (stereo not drawn) [Fenticonazole nitrate]	102	102	105	107	102	98	101	104
O=C(O)CCCN1CCC(O[C@@H](c2ccc(Cl)cc2)c2ccccn2)CC1 [Bepotastine Besilate]	112	108	111	120	113	115	115	131
O=C(O)c1ccc(-n2nc(-c3ccccc3O)nc2-c2ccccc2O)cc1 [Deferasirox]	93.2	100	99.7	88.1	97	104	94.3	42.9

Structure (SMILES)	relative cell viability [1]	relative cell viability [2]	relative cell viability [3]	relative cell viability [4]	relative cell viability [5]	relative cell viability [6]	relative cell viability [7]	relative cell viability [8]
CCCNCC(O)COc1ccccc1C(=O)CCc1ccccc1 (stereo not drawn) [Propafenone]	97.1	105	108	105	107	102	110	103
COc1ccc2c(c1)C(=O)N(CCc1ccc(S(=O)(=O)NC(=O)NC3CCCCC3)cc1)C(=O)C2(C)C [Gliquidone]	97.7	108	102	113	96.6	114	110	116
CNC(=C[N+](=O)[O-])NCCSCc1ccc(CN(C)C)o1 [Ranitidine]	82.2	102	97.9	106	90.9	105	106	112
NC[C@H](O)c1ccc(O)c(O)c1 [Noradrenaline bitartrate monohydrate]	105	104	104	111	98.9	99.7	113	109
COC(=O)N[C@H](C(=O)N[C@@H](Cc1ccccc1)[C@@H](O)CN(Cc1ccc(-c2ccccn2)cc1)NC(=O)[C@@H](NC(=O)OC)C(C)(C)C)C(C)(C)C [Atazanavir sulfate]	104	101	105	108	101	97	98.5	116
O=C(O)C[C@H](O)C[C@H](O)/C=C/c1c(C2CC2)nc2ccccc2c1-c1ccc(F)cc1 [Pitavastatin calcium]	109	109	85.5	7.03	117	109	88.9	4.53
C[C@@H]1CC(=O)NN=C1c1ccc(NN=C(C#N)C#N)cc1 [Levosimendan]	101	103	102	108	95.9	103	105	103
CN(C)CCc1c[nH]c2ccc(Cn3cncn3)cc12 [Rizatriptan Benzoate]	103	108	110	107	109	104	110	113
NC(=O)N1c2ccccc2C=Cc2ccccc21 [Carbamazepine]	97.1	103	105	106	103	103	95.1	109
NCCCCCC(=O)O [Aminocaproic acid]	102	102	106	107	106	103	110	112
CN(C)CCC(c1ccc(Cl)cc1)c1ccccn1 (stereo not drawn) [Chlorpheniramine Maleate]	87.2	101	98.4	117	101	114	105	121
CN(CCOc1ccc(NS(C)(=O)=O)cc1)CCc1ccc(NS(C)(=O)=O)cc1 [Dofetilide]	102	99.8	99.2	112	101	109	106	107
Nc1nc(CC(=O)Nc2ccc(CCNC[C@H](O)c3ccccc3)cc2)cs1 [Mirabegron]	112	110	111	112	103	104	113	129
Cc1cccc(Nc2ccccc2C(=O)O)c1C [Mefenamic acid]	96.6	93.4	102	113	100	105	111	110
CC(C)(C#N)c1cc(Cn2cncn2)cc(C(C)(C)C#N)c1 [Anastrozole]	94.2	99.5	57.7	34.5	100	93.2	87.9	22.4
C[C@]12CC[C@@H]3c4ccc(O)cc4C[C@@H](CCCCCCCCC[S+]([O-])CCCC(F)(F)C(F)(F)F)[C@H]3[C@@H]1CC[C@@H]2O (stereo partly drawn) [Fulvestrant]	102	113	110	122	111	117	122	135
CN(C)CCCN1c2ccccc2Sc2ccc(C(F)(F)F)cc21 [Triflupromazine HCl]	98.8	105	102	106	102	99.3	101	106
Nc1nc(F)nc2c1ncn2[C@@H]1O[C@H](CO)[C@@H](O)[C@@H]1O [Fludarabine]	104	101	107	109	101	107	104	83.7
Cc1onc(-c2ccccc2Cl)c1C(=O)N[C@@H]1C(=O)N2[C@@H]1SC(C)(C)[C@@H]2C(=O)O [Cloxacillin sodium]	96	106	106	107	101	102	102	100
CC1(C)S[C@@H]2[C@H](NC(=O)[C@H](NC(=O)N3CCNC3=O)c3ccccc3)C(=O)N2[C@H]1C(=O)O [Azlocillin sodium salt]	102	102	106	110	101	104	112	116
